# Compounds with a hit are over-represented: about 2.4% of the library has one in this group of screens.
# TMEM16A act = TMEM16A chloride channel activators or potentiators, primary screen, cell-based, HTS | B-score at 10 µM | HEK293 TMEM16A/YFP-H148Q/I152L, iodide quench fluorescence; hits give low values | AID 623877, 2012 | 340,000 tested, 0.3% active | Anoctamin-1 (Mus musculus), Q8BHY3;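 active means fluorescence-ratio B-score plate-corrected deviation score at least 3 library SD below zero, with starting fluorescence score within 5 deviations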;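 further: channel opened by trigger with iodide after compound preincubation; score built on the fluorescence ratio of max minus min over baseline; more negative score means more quench and so TMEM16A activation or potentiation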
# ANO1 block = TMEM16A chloride channel inhibitors, primary screen, cell-based, HTS. Anoctamin-1 (Mus musculus), Q8BHY3. HEK293 TMEM16A/YFP iodide influx fluorescence, ionomycin. 310,000 tested, 1.2% active. normalized B-score (activity score, 25-100; higher = stronger inhibition) at 10 µM;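 active means ratio plate-corrected score three or more library SD toward inhibition, starting fluorescence score within five deviations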;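 further: score derived from kinetic fluorescence span divided by baseline fluorescence per well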
# CHT allo act = CHT positive allosteric modulators, primary screen, cell-based, membrane potential dye, choline EC20; High affinity choline transporter 1 (Homo sapiens), Q9GZV3; CHT-expressing cells; hits give high values; LV-AA mutant CHT in HEK293 cells; AID 488977, 2010; B-score at 10 µM; 310,000 tested, 0.49% active;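 active means initial fluorescence not abnormally high and integrated response B-score, plate-corrected, over 3 SD above library mean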
# CHT block = inhibitors of human choline transporter CHT. High affinity choline transporter 1 (Homo sapiens), Q9GZV3. CHT-expressing cells, membrane potential dye, choline response; hits give low values. B-score at 10 µM. 310,000 tested, 0.86% active;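 active means B-score over 3 SD under the library average, and starting fluorescence ratio not unusually high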;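 further: choline stimulus applied at its EC90 after an EC20 pre-addition; B-score computed on integrated fluorescence ratio after choline addition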
# TMEM16A reconf = TMEM16A chloride channel inhibitors, confirmation, cell-based, re-confirmation | shares compounds with ANO1 block | HEK293 TMEM16A/YFP-H148Q, iodide quench fluorescence; ionomycin added to raise cell calcium | inhibition, % at 10 µM | 2,300 tested, 39% active | AID 652189, 2013;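 active means mean duplicate percent inhibition, scaled so buffer wells are 0 and the reference blocker 100, over three buffer SD above buffer mean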
# HEK293 Ca mobil = calcium mobilization in TMEM16A/YFP HEK293 cells, confirmation, counter-screen for TMEM16A inhibitor project. shares compounds with ANO1 block. Fluo4 calcium mobilization. calcium response (% of ionomycin), % at 10 µM. 2,300 tested, 2% active;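 active means duplicate-averaged calcium signal over 20% of the ionomycin maximum, relative to buffer baseline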;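 further: each well's signal is peak minus trough fluorescence divided by its pre-addition baseline; 0% = buffer wells and 100% = ionomycin wells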
# Parental YFP cnt = iodide YFP quench changes in parental YFP-HEK293, counter-screen for TMEM16A inhibitor project, cell-based | shares compounds with ANO1 block | ionomycin | YFP ratio F(max-min)/F0 at 10 µM | 2,300 tested, under 10 active | AID 652233, 2013;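 active means yellow fluorescent protein signal ratio exceeding the buffer control mean by over 5 SD of those controls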;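 further: ratio is mean of duplicate wells from kinetic YFP trace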
# ClC-1 rat inh = ClC-1 chloride channel inhibition, selectivity assay for TMEM16A inhibitor project, cell-based, voltage-dependent ClC-1; shares compounds with ANO1 block; CHO ClC-1-YFP, iodide influx fluorescence quench; iodide control reads 0, buffer control 100; ratio percent, % at 10 µM; 2,300 tested, under 10 active; AID 652236, 2013;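 active means duplicate-mean ratio percent above the mean of iodide-only control wells, which defines zero, plus 5 of their SD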;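 further: higher percent means stronger block of ClC-1 iodide influx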
# The depositor's hits bear a star; i = inactive; x = no result shown.
SMILES,TMEM16A act,ANO1 block,CHT allo act,CHT block,TMEM16A reconf,HEK293 Ca mobil,Parental YFP cnt,ClC-1 rat inh
CCCCCCCCNc1ncnc2ccccc12,i,100*,i,i,38.0%*,i,-1,-35.5
COc1ccc(C(=O)Cn2nc(CNc3ccc(Br)cc3)[n+]3c2CCCCC3)cc1,i,i,i,i,x,x,x,x
O=C(C1CC=CCC1)N1CCC(CO)(Cc2ccc(Cl)cc2)CC1 (stereo unspecified),i,i,i,i,x,x,x,x
O=c1oc2ccccc2c(N2CCCC2)c1CN1CCCC1,i,i,i,i,x,x,x,x
Cc1ccc(-n2nc(C)cc2Nc2ncc(Cl)cc2Cl)cc1,i,i,i,i,x,x,x,x
COC(=O)C1=CN(Cc2ccc(C)cc2)C=C(C(=O)OC)C1c1ccc(F)c(F)c1,i,i,i,i,x,x,x,x
C[C@@H](C(=O)OCC(=O)Nc1cc(S(=O)(=O)N2CCOCC2)ccc1Cl)N1C(=O)C2CCCCC2C1=O (stereo partly specified),i,i,i,i,x,x,x,x
O=C(NCc1ccccc1)c1cc2nc(C3CC3)cc(C(F)(F)F)n2n1,i,100*,i,i,i,i,-1.17,-14.0
CN(C)Cc1c(C(=O)N/N=C/c2cccc(OCc3ccc(F)cc3)c2)nnn1-c1nonc1N,i,i,i,i,x,x,x,x
CC1CC(C)CN(c2cc(=O)n(Cc3ccc(F)cc3)c(=O)[nH]2)C1 (stereo unspecified),i,100*,i,i,i,i,-1,-5.0
CCOc1ccc(N2C(=O)CC(NCc3ccc(S(N)(=O)=O)cc3)C2=O)cc1 (stereo unspecified),i,i,i,i,x,x,x,x
Cc1ccc(S(=O)(=O)N(C)C)cc1NC(=O)C(C)N(C)CCOc1ccc(Cl)cc1 (stereo unspecified),i,25*,i,i,i,i,-1.03,-11.5
CCOc1ccc(C(=O)N2CCC(C(=O)c3ccc4c(c3)OCCO4)CC2)cc1,i,100*,i,i,i,i,-1.24,-12.0
CC(=O)NS(=O)(=O)c1ccc(NS(=O)(=O)c2ccccc2[N+](=O)[O-])cc1,i,i,i,i,x,x,x,x
c1ccc(OCCSc2nnnn2C2CCCCC2)cc1,i,i,i,i,x,x,x,x
CC(C)c1ccc(NC(=O)CSc2n[nH]c(=O)n2Cc2ccco2)cc1,i,25*,i,i,20.0%*,i,-1.02,-18.5
Cc1cc(C(=O)CSc2n[nH]c(-c3ccccc3F)n2)c(C)n1Cc1cccs1,i,100*,i,i,i,i,-1.06,-4.5
Cc1nnc2c3ccccc3c(-c3ccc(O)cc3)nn12,i,25*,i,i,i,i,-1.19,-6.5
COc1ccc(Cn2nnnc2C(c2ccccn2)N2CCN(c3cc(Cl)ccc3C)CC2)cc1 (stereo unspecified),i,i,i,i,x,x,x,x
CCOc1ccc(N2C(=O)CC(NCC#N)C2=O)cc1 (stereo unspecified),i,25*,i,i,i,i,-1.12,-5.0
COc1ccc(N2CCN(C(=O)c3ccc(C)c(Cl)c3)CC2)cc1,i,25*,i,i,i,i,-1.03,0.5
CC1(C)C[C@H]2C3=CCC4[C@@]5(C)CC[C@H](O[C@@H]6O[C@H](C(=O)O)[C@@H](O)[C@H](O)[C@H]6O)[C@@](C)(CO)C5CC[C@@]4(C)[C@]3(C)C[C@H](O)[C@@]2(CO)[C@@H](O)[C@@H]1O (stereo partly specified),i,x,x,x,x,x,x,x
CCCCOC(=O)C1=C(C)Nc2ncnn2C1c1ccc(OCC)c(OC)c1 (stereo unspecified),i,25*,i,i,i,i,-1.07,-0.5
CCOC(=O)c1cc(NC(=O)Nc2ccc(OC)c(OC)c2)c(C)nc1C,i,100*,i,i,i,i,-1.16,-11.5
CC(C)C(NC(=O)c1c(F)cccc1F)C(=O)NCc1ccc(S(=O)(=O)N2CCOCC2)cc1 (stereo unspecified),i,x,x,x,x,x,x,x
SMILES,TMEM16A act,ANO1 block,CHT allo act,CHT block,TMEM16A reconf,HEK293 Ca mobil,Parental YFP cnt,ClC-1 rat inh
CCn1cc(C(=O)NCCOC)c(=O)c2ccc(C)nc21,i,i,i,i,x,x,x,x
Cc1ccc(C)c(C(=O)CCC(=O)NCc2ccc(Cl)cc2)c1,i,i,i,i,x,x,x,x
Cc1cc(=O)oc2cc(OCc3ccc(C(=O)OCC(=O)Nc4ccc(N(C)C)cc4)cc3)ccc12,i,x,x,x,x,x,x,x
COc1ccccc1S(=O)(=O)Cc1ccc(C(=O)NCC(OC)OC)o1,i,i,i,i,x,x,x,x
O=C(COc1ccc(Br)cc1)c1ccc2c(c1)CCCC2,i,25*,i,i,i,i,-0.919,-16.5
CC(NCc1ccc(OCc2ccc(Cl)cc2)cc1)C(O)c1ccccc1 (stereo unspecified),i,i,i,i,x,x,x,x
N#Cc1ccc(-c2nc3ccc(Br)cc3c(=O)n2O)cc1,i,i,i,i,x,x,x,x
O=C(Nc1ccc(OC(F)(F)F)cc1)N1CCN(c2ccnc3cc(Cl)ccc23)CC1,i,100*,i,i,i,i,-1.08,-22.5
O=C(Cn1nc(Cc2cccnc2)c2ccccc2c1=O)N1CCN(c2ccccn2)CC1,i,i,i,i,x,x,x,x
CC(=O)c1ccc(N2CCN(C(=O)C3CCCN3S(=O)(=O)c3cccc4nsnc34)CC2)cc1 (stereo unspecified),i,i,i,i,x,x,x,x
C/C(CC1CC2=C(CC1(C)C)C(C)(C)CCC2)=N\NC(N)=S (stereo unspecified),i,25*,i,i,i,25.5%*,-1.03,-5.0
CC1=CC(C)(C)N(S(=O)(=O)c2ccc(C)cc2)c2ccc(C)cc21,i,25*,i,i,i,i,-1.24,-11.5
C/C=C1\COC(C(=O)NCc2ccccc2)(C(F)(F)F)C=C1C=C(C)C (stereo unspecified),i,100*,i,i,i,i,-1.26,-13.0
O=C(COc1ccccc1)Nc1ccccc1F,i,i,i,i,x,x,x,x
Cc1cc(N2CCC(C)CC2)nc(NCc2ccccc2)n1,i,100*,i,i,i,i,-1.28,-20.0
COC(=O)c1ccc(N2NC(=O)/C(=C/c3cc(OC)c(OC)c(OC)c3)C2=O)cc1,i,i,i,i,x,x,x,x

# Screening data from PubChem.
